Results taken from the supplement of paper PMC3334620.
The full ranking holds about 33,000 sequences; the median of “E-score (-0.5 to 0.5)” is about -0.012, and the highest 2% start at about 0.27. The entries come from a sample that favours the highest values as a whole.

Target: T1, Vhr1 (UniProt P40522)
T1 sequence: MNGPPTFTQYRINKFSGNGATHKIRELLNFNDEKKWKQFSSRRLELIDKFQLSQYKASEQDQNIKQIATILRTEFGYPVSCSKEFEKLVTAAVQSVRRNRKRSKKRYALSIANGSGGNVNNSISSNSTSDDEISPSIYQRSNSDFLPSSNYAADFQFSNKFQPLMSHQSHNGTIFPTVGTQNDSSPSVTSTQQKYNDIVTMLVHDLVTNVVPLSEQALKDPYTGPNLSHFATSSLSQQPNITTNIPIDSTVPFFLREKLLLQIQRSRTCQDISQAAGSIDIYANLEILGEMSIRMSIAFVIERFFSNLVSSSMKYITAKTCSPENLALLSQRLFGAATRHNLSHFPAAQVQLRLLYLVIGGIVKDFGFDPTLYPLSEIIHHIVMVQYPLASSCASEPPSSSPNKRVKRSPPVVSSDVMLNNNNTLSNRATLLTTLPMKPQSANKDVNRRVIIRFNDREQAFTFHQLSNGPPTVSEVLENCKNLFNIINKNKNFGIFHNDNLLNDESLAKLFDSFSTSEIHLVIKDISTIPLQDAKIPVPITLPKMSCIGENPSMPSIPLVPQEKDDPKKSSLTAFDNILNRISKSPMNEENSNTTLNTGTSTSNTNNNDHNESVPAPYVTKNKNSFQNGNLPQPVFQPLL
Assay: PBM E-score (8-mer binding enrichment) (E-score (-0.5 to 0.5)); higher = stronger / more preferred TF binding
Conditions: protein concentration: 200 nM; construct: GST-full length
Summary of the method: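 Using PURExpress in vitro transcription/translation, GST-tagged yeast transcription factors were made in full-length or DNA-binding-domain form. These were applied at about 100-200 nM to double-stranded universal all-10-mer Agilent arrays, and bound protein was detected with fluorescent anti-GST. Scans were normalised with masliner before the Universal PBM Analysis Suite assigned E-scores to ungapped eight-base words pooled with their reverse complements.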

Sequence | PBM E-score
CCGTGTTC | 0.271
AGGGAGTA | 0.113
GATGATCA | 0.285
ACCAACAG | 0.046
TCTACTCA | 0.112
AATGACAC | 0.0353
GACGACTA | 0.162
GATTCCGC | 0.216
GATTCGCA | 0.276
CGGACTAC | 0.0519
ACAGCGAT | -0.04
AGGGTCAG | -0.161
ATGAACCG | 0.0189
GTAGGTAA | -0.114
GAAGGATC | -0.0379
ATCAGAAC | 0.0119
AGGTATGA | 0.163
AAGTCACG | 0.336
AGACTCAT | 0.353
TCTGCCCA | -0.179
CAAGGGCC | -0.201
ACCCAGGT | 0.0206
AGCAAGGG | -0.0155
CCCCCTCC | -0.0898
GGACTACA | 0.146

Sequence | PBM E-score
ATCGACGG | 0.0804
GAAGAAAA | -0.221
CACTACTC | 0.205
ACTTCGGA | -0.00447
GACTCAGC | 0.404
CATCACCA | 0.167
GCATTGAC | -0.0613
ATTCACTG | -0.0337
GCAGTCTA | -0.0301
CGTTGCGA | 0.0286
GCTCAGTA | -0.0102
CCGGCTCA | 0.0508
CTCACCAA | 0.265
GTACAAAA | -0.0126
GATCATGC | 0.0952
GCCCACCC | 0.284
CTCACCCC | 0.318
CGCGGGCA | 0.287
ACAGAGTG | 0.0123
ATAGGAAG | 0.0182
AAAGAGTC | 0.0469
GAGCGACC | -0.162
CGCGCGCG | 0.286
ACTACTAA | 0.0623
CGTGGTGA | -0.158

Sequence | PBM E-score
CTTGCCCA | -0.177
CAGATTCG | 0.069
GTTGATAA | 0.109
CTGAGATA | -0.128
ACTCACTG | 0.265
CTTGAGTC | 0.333
CTTTATCA | -0.157
AGTCGGTG | 0.246
AGTCACAT | 0.402
CCGAACCA | 0.0572
CAATCATA | 0.317
CGGCAGTA | -0.109
GTTTGAAA | -0.0935
CGCTTAAC | -0.225
TCCCGGGA | -0.0779
CCTATTAG | -0.167
ATCGCCTA | 0.0387
GCGCTCAC | 0.0509
GAGTATGA | 0.228
ACTGCCCC | -0.0425
ACTGACTG | 0.0572
CTCAGTCC | -0.0479
AGGTCATG | 0.136
CACAATGA | 0.286
AATTGAGT | 0.272

Sequence | PBM E-score
AGTCATTC | 0.384
ATACATAG | 0.108
AATTGTTA | -0.0275
AGTCATAG | 0.407
AGCGATTC | 0.168
CGATATGA | 0.125
CAAGAATC | 0.179
TAGCACAA | -0.0198
CGATGAAA | -0.0595
GAGTCAAC | 0.403
AGGACTCG | 0.167
ATACTCAT | 0.277
GGTCAGGA | 0.0179
ATGATTAC | 0.391
GACTCCGA | 0.428
ACTTATAT | 0.199
TGATTCCA | 0.364
CTGGGTCA | 0.11
GATTCAGC | 0.149
CGGGAGTA | 0.00502
GCCCATGA | 0.262
GCCGCCAC | -0.0771
CGATACGA | -0.0911
CGGACTCA | 0.381
AGGTCATA | 0.0299

Sequence | PBM E-score
AGAACTGA | -0.183
ATAATCAG | 0.0967
AGGCACAT | 0.0884
ATTTCTGA | -0.152
GAGACTCC | 0.286
GGATTCAA | -0.0312
GCAGTCAA | 0.0401
CAGTCAGA | 0.224
TATATTCA | 0.0779
GCTTGCGA | 0.295
CTGATTCA | 0.341
GCCTGCGA | -0.00738
AGCTGACT | 0.413
GTACATAC | 0.119
ACACTAAA | 0.238
ACTTAGGA | -0.198
CGTGAAAC | -0.243
ACGACCTA | 0.143
AGACTCGC | 0.136
ATTCGAGC | -0.0346
ATTCACGC | 0.117
ACCGCCCC | 0.325
ACATAGAT | -0.0848
ACCGACTC | 0.34
GCTCATGA | 0.16

Sequence | PBM E-score
GATATATA | 0.284
ACATATCA | 0.281
AGAAGATG | -0.183
ATTGAGTC | 0.387
ACAGTTCA | 0.0273
GCGAGCAA | -0.12
CTAGCAAA | 0.00326
CTCGATTA | 0.216
CGGCCGAA | 0.185
TCTTCACA | 0.0437
AAGATTTG | -0.09
GCTTAGGA | -0.0935
CCCATGAA | 0.0105
ATTCACGG | 0.0271
AGGACGCG | -0.226
AAGCCATT | 0.0335
GCGACCCC | 0.0605
ACACACGC | 0.183
CGAATCAC | 0.331
AAGCTTTA | -0.237
CCTAGTCG | 0.0391
TCTGGTCA | 0.0764
ACTCTTAC | 0.163
GCTGCCAA | -0.0372
CGCCTATA | -0.135

Sequence | PBM E-score
GGTCACAA | 0.0224
ATGCATAG | 0.013
TCAAGTCA | 0.111
CGACTCCA | 0.4
GTACCTAA | -0.0816
TATAGTGA | -0.0332
ATTTACAA | -0.101
AGTCTTGC | 0.0289
AATCACGT | 0.225
AACCCTCC | -0.129
CAGGAATC | 0.313
ACCTCGAC | -0.00505
ATCCGGAC | -0.192
TAATCAGA | 0.146
ATTACTTG | 0.164
ACCCGCGC | 0.342
GCGGTAGC | 0.0852
AGGCAAAG | -0.192
CATTCGCA | -0.0683
GCTGAGCA | 0.149
GTGGTAAC | -0.0602
ATCATATG | 0.174
